Results published in PubChem BioAssay AID1347055 (National Center for Advancing Translational Sciences (NCATS), 2019).
Screen size: about 54,000 compounds; about 120 (0.22%) were called active. Not shown: some 8% with an inconclusive outcome. This is one part of a sample in which actives are shown more often than they occur. A number with no mark means an inactive call. The call rests on the fitted dose curve; in most records, active means well fitted inhibition curve with a large enough effect; inconclusive means small, poorly fitted or top-dose-only effect, or effect the other way; inactive means flat fitted curve, though single readings scatter.

Target: Fumarate hydratase, mitochondrial (Homo sapiens) (UniProt P07954)
Assay: Identification of activators of human fumarate hydratase by quantitative high-throughput screening; further: the screen sought activators but most active calls are inhibition curves; nearly all actives have a fitted effect of over 45% in size
Settings: FH coupled MDH/diaphorase resazurin fluorescence, 15 min; series mostly up to 79.9 µM; activity change, negative = inhibition: at the top concentration
Source text: Fumarate hydratase (FH) is a metabolic enzyme that is part of the Krebs-cycle, and reversibly catalyzes the hydration of fumarate to malate. Mutations of the FH gene have been associated with fumarate hydratase deficiency (FHD), hereditary leiomyomatosis, renal cell cancer (HLRCC), and other diseases. Currently there are no high-quality small molecule probes for studying human fumarate hydratase. To address this, we developed a quantitative high throughput screening (qHTS) FH assay and screened a total of 57,037 compounds in dose-response. While no inhibitors of FH were confirmed, a series of phenyl-pyrrolo-pyrimidine-diones (12 compounds) were identified as activators of human fumarate hydratase. […] The binding of two compounds from the series to human fumarate hydratase was confirmed by microscale thermophoresis. The low hit rate in this screening campaign confirmed that FH is a "tough target" to modulate, and the small molecule activators of human fumarate hydratase reported here may serve as a starting point for further optimization and development into cellular probes of human FH and potential drug candidates.
For primary high-throughput screen, 3 ul of FH solution (containing 13.33nM human fumarate hydratase, 13.33IU/ml malic dehydrogenase, 0.2mM NAD, 0.067mg/ml diaphorase and 0.067mM resazurin in the assay buffer (50 mM Tris pH 8.0, 5 mM MgCl2, 0.01% Brij 3) was dispensed into each well in a black solid bottom 1536-well assay plate (Greiner Bio-One) using a BioRAPTR FRD dispenser (Beckman Coulter, Brea, CA). A 1536-well pintool dispenser outfitted with 20 nl pins (Wako Automation, San Diego, CA) was used to transfer 20 nL of DMSO-solubilized compound (Cherrypick plates) to each 1536-well assay plate. Each compound was screened at five concentrations: 15 nM, 151 nM, 1.5 uM, 15.4 uM, 76.9 uM. Following compound transfer, plates were incubated in room temperature for 10 minutes. 1 uL of substrate solution containing fumaric acid (160 uM) was dispensed via BioRAPTR FRD to initiate the reaction. Plates were immediately transferred to a ViewLux microplate imager (PerkinElmer, Waltham, MA), and any resulting resorufin fluorescence was measured (exitation/emission, 525/598 nm) at 0 and 15 minutes. The exposure time is 1 second. Fluorescence from each well was normalized using enzyme-free and DMSO-treated control wells on each plate, and changes in fluorescence (delta RFU) were calculated using the difference in fluorescent signal for each well at 15 minutes versus 0 minutes.
On the % scale 0 is the no-effect control and ±100 the full control effect; potency means the concentration at half of the fitted maximal effect.

Chain of Fumarate hydratase, mitochondrial (Homo sapiens) (P07954 whole entry, looked up): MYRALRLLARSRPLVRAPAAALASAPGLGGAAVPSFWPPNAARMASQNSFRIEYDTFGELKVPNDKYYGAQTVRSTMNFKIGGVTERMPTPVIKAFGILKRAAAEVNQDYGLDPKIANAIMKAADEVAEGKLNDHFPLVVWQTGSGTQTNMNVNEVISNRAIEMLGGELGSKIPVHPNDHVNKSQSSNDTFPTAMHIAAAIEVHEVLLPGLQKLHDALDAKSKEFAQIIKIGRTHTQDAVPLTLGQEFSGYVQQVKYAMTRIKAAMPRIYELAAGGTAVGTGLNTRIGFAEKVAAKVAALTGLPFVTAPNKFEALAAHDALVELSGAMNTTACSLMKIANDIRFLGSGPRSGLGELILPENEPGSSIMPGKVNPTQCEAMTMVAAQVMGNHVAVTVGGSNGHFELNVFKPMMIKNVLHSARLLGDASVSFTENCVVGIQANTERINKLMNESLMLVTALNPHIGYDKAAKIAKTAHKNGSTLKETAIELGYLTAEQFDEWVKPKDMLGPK

Row | Compound | activity change, negative = inhibition | Potency
1 | CCOc1ccc(-n2c(SCC(=O)NCc3ccccc3)nc3n[nH]c(C)c3c2=N)cc1 | -3.31% | 
2 | O=C(C1CCCN(S(=O)(=O)c2cccc3nonc23)C1)N1CCN(c2ccccc2F)CC1 (stereo not drawn) | -8.31% | 
3 | CC(=O)c1ccc(NC(=O)CCc2nc(-c3ccc(C)cc3)no2)cc1 | -9.62% | 
4 | CCOc1ccc(CC(=O)NCCc2csc3nc(-c4ccccc4F)nn23)cc1 | -12.1% | 
5 | CCc1cc2c(cc3c(=O)n(CC(=O)NCCc4ccc(OC)c(OC)c4)ncn32)s1 | 1.09% | 
6 | CC1(C)C[C@H]2C3=CCC4[C@@]5(C)CC[C@H](O[C@H]6O[C@H](C(=O)O)[C@@H](O)[C@H](O)[C@H]6O[C@H]6O[C@H](CO)[C@@H](O)[C@H](O)[C@H]6O[C@@H]6O[C@H](CO)[C@@H](O)[C@H](O)[C@H]6O)[C@](C)(CO)C5CC[C@@]4(C)[C@]3(C)CC[C@@]2(C)[C@H](O[C@@H]2OC[C@H](O)[C@H](OC3O[C@H](CO)[C@@H](O)[C@H](O)[C@H]3O)[C@H]2O)[C@@H]1O (stereo partly drawn) | 17.6% [at 13.5 µM] | 
7 | Clc1ccc(CSc2nncn3c2cc2occc23)cc1 | -10.1% | 
8 | COc1cccc(C(=O)c2sc3nc(-c4ccccc4)cc(C(F)(F)F)c3c2N)c1 | -18.3% | 
9 | CCOC(=O)CSc1nc2c(sc3ccccc32)c(=O)n1CCCN1CCCC1 | -0.602% | 
10 | COc1ccccc1CNc1nc2ccc(Cl)cc2n2cnnc12 | -12.9% | 
11 | COc1ccc(NC(=O)c2ccc(-c3ccc(C(=N)N)cc3C)cc2)cc1N1CCN(C)CC1 | -13.4% | 
12 | COc1ccc(NC(=O)c2ccc3nc(CCc4ccccc4)oc3c2)c(OC)c1 | -4.07% | 
13 | COC(=O)[C@]12CCC(C)(C)C[C@@H]1[C@@H]1C(=O)C=C3[C@]4(C)C=C(C#N)C(=O)C(C)(C)[C@@H]4CC[C@@]3(C)[C@]1(C)CC2 | -10.3% | 
14 | Cc1cccc(N2CCN(c3c(CN4CCCC4)c(=O)oc4ccccc34)CC2)c1C | -2.63% | 
15 | COc1ccc(Cn2ccnc2SCC(=O)Nc2ccc3c(c2)OCO3)cc1 | -2.17% | 
16 | CCC/C=C/C(=O)O[C@H]1CC(C)(C)CC2[C@]13[C@H](O)O[C@@]21CCC2[C@@]4(C)CC[C@H](O[C@@H]5O[C@H](C(=O)O)[C@@H](O)[C@H](O[C@@H]6O[C@H](CO)[C@H](O)[C@H](O)[C@H]6O[C@@H]6O[C@@H](C)[C@H](O)[C@@H](O)[C@H]6O[C@@H]6OC[C@](O)(CO)[C@H]6O)[C@H]5O[C@@H]5O[C@H](CO)[C@H](O)[C@H](O)[C@H]5O)C(C)(C)C4CC[C@@]2(C)[C@]1(C)C[C@H]3OC(C)=O (stereo partly drawn) | 27.8% [at 13.5 µM] | 
17 | CC1CN(C(=O)N2CCC(C(=O)NCc3ccco3)CC2)c2cc(Cl)ccc2O1 (stereo not drawn) | 2.28% | 
18 | C=CC(C)(O)CC/C=C(\C)C(=O)OC1C(O)C(CO)OC(OC(=O)C23CCC(C)(C)CC2C2=CCC4C5(C)CCC(OC6OC(COC7OCC(OC(C)=O)C(O)C7OC7OC(COC(C)=O)C(O)C(O)C7OC(C)=O)C(O)C(O)C6OC6OCC(O)C(O)C6O)C(C)(C)C5CCC4(C)C2(C)C(O)C3O)C1OC1OCC(OC2OCC(O)C(OC3OCC(O)C(O)C3O)C2O)C(O)C1O (stereo not drawn) | 3.1% [at 13.5 µM] | 
19 | C[C@@H]1[C@H](O)[C@@H]2OC(=O)C3=C2[C@H](CCC3)[C@@]12C[C@@H](c1ccoc1)OC2=O | 1.74% [at 53.3 µM] | 
20 | COc1cc(C2c3cc(O)c(OC)cc3CC(CO)C2CO)ccc1O (stereo not drawn) | -1.89% [at 53.3 µM] | 
21 | COc1ccccc1-n1c(SCC(=O)Nc2nc3ccc(C)cc3s2)nc2c(c1=O)SCC2 | -7.7% [at 53.3 µM] | 
22 | CCOCCCNC(=O)c1cn(CC(C)C)c(=O)c2c1c1ccccc1n2C | -9.65% | 
23 | CCOC(=O)c1c(C)n(S(=O)(=O)c2ccc(C)cc2C)c2ccc(NS(=O)(=O)c3ccc(C)cc3C)cc12 | -0.0866% | 
24 | CC(=O)OC1CCC2(C)C(CCC3(C)C2CC=C2C4CC(C)(C)CCC4(C)CCC23C)C1(C)C(=O)O (stereo not drawn) | -22% [at 53.3 µM] | 
25 | COc1ccc(-c2nc(C)c(CCNC(=O)c3ccc(C(F)(F)F)cc3)s2)cc1OC | 1.18% | 

Row | Compound | activity change, negative = inhibition | Potency
26 | CC/C=C\CC1C(=O)C=CC1(CCCCCCCC(=O)O)OC(C)=O (stereo not drawn) | -0.917% [at 53.3 µM] | 
27 | C[C@@H]1C/C=C/C=C\C=C\C=C\[C@H](O[C@@H]2O[C@H](C)[C@@H](O)[C@H](N)[C@@H]2O)C[C@@H]2O[C@](O)(C[C@@H](O)C[C@H]3O[C@@H]3/C=C/C(=O)O1)C[C@H](O)[C@H]2C(=O)O | -0.5% [at 20.6 µM] | 
28 | Cc1ccc(NC(=O)C2CCCN2S(=O)(=O)c2cccc3cccnc23)c(C)c1 (stereo not drawn) | -1.91% | 
29 | CC(=O)/C=C/C1(O)C(C)(C)CC(O)CC1(C)O (stereo not drawn) | 7.46% | 
30 | CC(C)(OC1OC(CO)C(O)C(O)C1O)C1CCC(O)(CO)C2CC(O)C(C)(O)C2C1 (stereo not drawn) | 8.59% [at 53.3 µM] | 
31 | Cn1c(SCC(=O)N2CCC[C@H]2C(=O)Nc2ccccc2-c2ccccc2)nc2ccccc21 | 0.115% | 
32 | CC(=O)Nc1c(C)nn(-c2ccccc2)c1N1CCC(C(=O)Nc2cc(Cl)ccc2C)CC1 | 1.23% | 
33 | CNc1nc(-c2ccc3c(N)n[nH]c3c2)cc(N2CC(C(=O)NC3CCCCC3)CCC2C)n1 (stereo not drawn) | 1.2% | 
34 | O=C(Cn1c(=O)n(-c2ccc(F)cc2)c(=O)c2sccc21)Nc1cccc(C(F)(F)F)c1 | -16.2% | 
35 | O=C(/C=C/c1ccc(O)cc1)OCC1=C[C@@H](O)[C@@H]2C=CO[C@@H](O[C@@H]3O[C@H](CO)[C@@H](O)[C@H](O)[C@H]3O)[C@H]12 | -7.41% [at 53.3 µM] | 
36 | COc1cc(OC)c(NC(=O)c2cc(S(=O)(=O)N3CCCC3)cn2C)cc1Cl | -2.25% | 
37 | C=C1[C@@H](C)[C@H]2[C@H](Cc3c[nH]c4ccccc34)NC(=O)[C@]23C(=O)/C=C/C(=O)[C@H](O)/C(C)=C\[C@@H](C)C/C=C/[C@H]3[C@@H]1O | -1.88% [at 53.3 µM] | 
38 | CC(C)(C)OC(=O)N1CCC(c2c(C(=O)NCCc3ccsc3)cnn2-c2ccc(F)cc2F)CC1 | -7.51% | 
39 | Cc1c(O)cc2c(c1O)COC1(O)CCCOC21 (stereo not drawn) | 5.93% | 
40 | O=C(N[C@H]1CCC[C@H](CO)C1)C1CCN(c2nc3cc(Cl)c(-c4ccc(Cl)cc4)cc3o2)CC1 | -10.4% | 
41 | CN(C(=O)CSc1nc2ccc(NC(=O)COc3ccccc3)cc2s1)c1ccccc1 | -9.62% | 
42 | COc1ccc(-c2cn3c(n2)sc2cc(C(=O)Nc4ccccc4F)ccc23)cc1 | -11.3% | 
43 | COc1cc(Nc2nc3ccccc3nc2NS(=O)(=O)c2cccc(NC(=O)c3ccc(C)c(OC)c3)c2)cc(OC)c1 | -14.2% | 
44 | Cc1cc(NC(=O)CSc2ncc(C(=O)Nc3ccc(Cl)cc3)c(=O)n2C)no1 | 6.78% | 
45 | Cc1cccc(N2CCN(C(=O)Cn3ncc4c5ccccc5n(C)c4c3=O)CC2C)c1 (stereo not drawn) | -11.6% | 
46 | CC(=O)c1cnc2ccc(-c3cc(Cl)c(O)c(Cl)c3)nc2c1NC1CCC(CN(C)C)CC1 (stereo not drawn) | -1.45% [at 0.673 µM] | 
47 | CCOc1ccc(CCNC(=O)CN(c2ccc(C)cc2)S(=O)(=O)N(C)C)cc1OCC | -7.19% | 
48 | COc1ccc(CCNc2ncnc3c2cnn3-c2ccc(C)cc2)cc1 | -5.98% | 
49 | CCCN(CCC)CCCNC(=O)Cn1ncc2c3ccccc3n(Cc3ccccc3)c2c1=O | -13.9% | 
50 | COc1cccc(CNC(=O)c2ccc3c(Cl)c4c(nc3c2)CCCC4)c1 | -9.91% | 

Row | Compound | activity change, negative = inhibition | Potency
51 | O=c1[nH]c2ccc(C#CCN3CCC(Cc4ccccc4)CC3)cc2[nH]1 | -15.1% | 
52 | CCC/C=C/C=C/C1CC(O)C2(O)C(=O)OCC12 (stereo not drawn) | 0.378% | 
53 | CNC(=O)c1ccccc1Nc1nc(Nc2ccc3c(c2OC)CCC[C@@H](N2CCN(CCO)CC2)C3)ncc1Cl | -3.28% | 
54 | CCOc1cccc2c1N[C@@H](c1ccc(C(=O)O)cc1)[C@H]1CC=C[C@@H]21 |  | 28.2 µM (active)
55 | CCN(CC)C(=O)CSc1nc2ccsc2c(=O)n1Cc1ccccc1Cl | -3.5% | 
56 | COc1cccc(N=C2SC(C(=O)Nc3cccc(Cl)c3)CC(=O)N2C)c1 (stereo not drawn) | -17% | 
57 | CCCOc1cccc(C(=O)Nc2cccc(NC(=O)c3ccc(C(C)(C)C)cc3)c2)c1 | -3.92% | 
58 | CCc1cc2c(cc(C(=O)OC)n2Cc2nc(-c3ccc(C)cc3)oc2C)s1 | -12% | 
59 | COc1ccc(Cl)cc1NC(=O)CSc1nc(=O)[nH]c2c1CCCC2 | -10.3% | 
60 | CCOc1ccc(NC(=O)CC2C(=O)N(c3cccc(OC)c3)C(=O)N2C2CCCCC2)cc1 (stereo not drawn) | -21.2% | 
61 | CC(Nc1ncnc2nc[nH]c12)c1cc2cccc(Cl)c2c(=O)n1-c1ccccc1 (stereo not drawn) | -6.04% | 
62 | CN1CCCC1Cc1c[nH]c2ccc(CCS(=O)(=O)c3ccccc3)cc12 (stereo not drawn) | -2.48% | 
63 | CC(CNC(=O)c1nnc(Cc2cccc(F)c2)o1)c1ccccc1 (stereo not drawn) | -6.76% | 
64 | O=C(CSCc1cnn(-c2ccccc2)c1-n1cccc1)NCc1ccccc1Br | -11.3% | 
65 | CCOc1cccc(CC(=O)N2CCc3c([nH]c4ccccc34)C2c2ccc(F)cc2)c1OCC (stereo not drawn) | -21.3% | 
66 | C=C1CCC2C(C)(C(=O)OC)CCCC2(C)C1CCC1=CCOC1=O (stereo not drawn) | -5.08% [at 53.3 µM] | 
67 | CN(C)c1cccc(Oc2cnc(Nc3cccc(O)c3)nc2)c1 | -7.76% | 
68 | Cc1cc2ccccc2n1CCNC(=O)c1ccc(F)cc1 | -12.2% | 
69 | CC(=O)/C=C/C1C(C)CC(O[C@@H]2O[C@H](CO)[C@@H](O)[C@H](O)[C@H]2O)CC1(C)C (stereo partly drawn) | -0.219% [at 53.3 µM] | 
70 | CC1(O)CC(O)C2(O)C=COC(O[C@@H]3O[C@H](CO)[C@@H](O)[C@H](O)[C@H]3O)C12 (stereo partly drawn) | 1.62% [at 53.3 µM] | 
71 | COC(=O)C1=CO[C@@H](O[C@@H]2O[C@H](CO)[C@@H](O)[C@H](O)[C@H]2O)[C@@H]2[C@@H](C(=O)O)CC[C@H]12 | 0.0483% [at 53.3 µM] | 
72 | CCOc1ccc(-n2nc3ccc(NC(=O)c4ccc(OC)c(Cl)c4)cc3n2)cc1 | -6.48% | 
73 | CC1(C)C(=O)N2c3ccccc3C(O)(CC(C(=O)O)n3cnc4ccccc4c3=O)C2N1O (stereo not drawn) | 4.36% [at 53.3 µM] | 
